Data from the supplement of paper PMC10849652.
Targets with a hit are over-represented here; the source holds about 8,800 in all. About 0.5% of all pairs of compound and target were hits. A number with no mark means an inactive call.

Assays:
Assay in all cases: log2 fold change, soluble protein after heating vs DMSO (PISA); higher = thermal stabilisation; K562 lysate, 10 uM; active = over 0.2 and 3.5 SD of the protein, either way, in both replicates (recomputed)
[1] = compound: CC(=O)c1cnc2ccc(-c3cc(Cl)c(O)c(Cl)c3)nc2c1N[C@H]1CC[C@H](CN(C)C)CC1
Outline: (§1)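 K562 pellets were dounce-homogenised in PBS pH 7.4 containing 1 mM MgCl2, and the crude extract, at 1 mg/mL protein, was exposed to 10 μM compound for 30 min. Aliquots were heated for 3 min across 48°C-58°C, pooled, brought to 0.5% NP-40 at 4°C and spun at 21,000xg for 90 min, with the supernatant taken as soluble protein. TMTpro 16plex LC-MS/MS with equalised channel sums quantified that protein. Values are log-two fold changes in thermal stability relative to solvent controls, taken from duplicates.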

[2] = compound: CC(C)(C)Cn1c(N)nc2ccc(-c3[nH]c(C(C)(C)C)nc3-c3ccc(F)cc3)nc21 [ralimetinib]
Outline: as §1

[3] = compound: CC(C)(O)CC(=O)NCCn1ccc2ncnc(Nc3ccc(Oc4cccc(C(F)(F)F)c4)c(Cl)c3)c21
Outline: as §1

[4] = compound: CC(C)C1=C2N=C(C=C(N2N=C1)NCC3=CC=CC=C3)NCCCCCCN
Outline: as §1

[5] = compound: CC1=C(C2=C(C=C1)C(=O)C3=CC=CC=C3N2CCCN)C
Outline: as §1

[6] = compound: CC1=C(C=C(C=C1)NC(=O)C2=CC(=CC=C2)C(C)(C)C#N)NC3=CC4=C(C=C3)N=CN(C4=O)C
Outline: as §1

[7] = compound: CC1=C(C=C(C=C1)NC(=O)C2=CC(=CC=C2)N(C)C)NC(=O)C3=CC=C(C=C3)O
Outline: as §1

[8] = compound: CC1=CC=C(C=C1)SC2=C3C=C(SC3=CN=C2)C(=O)N
Outline: as §1

[9] = compound: CCCS(=O)(=O)Nc1ccc(F)c(C(=O)c2c[nH]c3ncc(-c4ccc(Cl)cc4)cc23)c1F [vemurafenib]
Outline: as §1

[10] = compound: CCCS(=O)(=O)Nc1ccc(F)c(C(=O)c2c[nH]c3ncc(Cl)cc23)c1F
Outline: as §1

[11] = compound: CC[C@@H]1C(=O)N(C)c2cnc(Nc3ccc(C(=O)NC4CCN(C)CC4)cc3OC)nc2N1C1CCCC1
Outline: as §1

[12] = compound: CC[C@@H]1C(=O)N(C)c2cnc(Nc3ccc(C(=O)N[C@H]4CC[C@H](N5CCN(CC6CC6)CC5)CC4)cc3OC)nc2N1C(C)C [volasertib]
Outline: as §1

[13] = compound: CCn1c(C(=O)N(C2CC2)C2CC2)cc2c3c(ncn3C)c(Nc3cc(C)n(C)n3)nc21
Outline: as §1

[14] = compound: CCn1cc(-c2ccnc3[nH]c(-c4cccc(CN(C)C)c4)cc23)c(-c2ccc(NC(=O)N(C)C)cc2)n1
Outline: as §1

[15] = compound: CN1CCC(CNc2ccc3ncc(-c4cccc(OC(F)(F)F)c4)n3n2)CC1
Outline: as §1

[16] = compound: CN1CCN(CCOc2cc(OC3CCOCC3)c3c(Nc4c(Cl)ccc5c4OCO5)ncnc3c2)CC1 [saracatinib]
Outline: as §1

[17] = compound: CN1CCN(c2nc(C3=C(c4c[nH]c5ccccc45)C(=O)NC3=O)c3ccccc3n2)CC1 [sotrastaurin]
Outline: as §1

[18] = compound: C=CC(=O)N1CCC[C@@H](n2nc(-c3ccc(Oc4ccccc4)cc3)c3c(N)ncnc32)C1 [ibrutinib]
Outline: as §1

[19] = compound: CCN(CCCOc1ccc2c(Nc3cc(CC(=O)Nc4cccc(F)c4)[nH]n3)ncnc2c1)CCOP(=O)(O)O [barasertib]
Outline: as §1

[20] = compound: CC1=C(C(CC(=O)N1)C2=CC=C(C=C2)C(F)(F)F)C(=O)NC3=C(C=C4C(=C3)C=NN4)F
Outline: as §1

Chain of UniProt Q9BUV8 (Q9BUV8 whole entry, looked up): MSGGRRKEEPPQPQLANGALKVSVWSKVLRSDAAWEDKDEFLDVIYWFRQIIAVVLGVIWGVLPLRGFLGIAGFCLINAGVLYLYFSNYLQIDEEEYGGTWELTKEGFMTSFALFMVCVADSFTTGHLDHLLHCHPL
Chain of UniProt Q8TC12 (Q8TC12 whole entry, looked up): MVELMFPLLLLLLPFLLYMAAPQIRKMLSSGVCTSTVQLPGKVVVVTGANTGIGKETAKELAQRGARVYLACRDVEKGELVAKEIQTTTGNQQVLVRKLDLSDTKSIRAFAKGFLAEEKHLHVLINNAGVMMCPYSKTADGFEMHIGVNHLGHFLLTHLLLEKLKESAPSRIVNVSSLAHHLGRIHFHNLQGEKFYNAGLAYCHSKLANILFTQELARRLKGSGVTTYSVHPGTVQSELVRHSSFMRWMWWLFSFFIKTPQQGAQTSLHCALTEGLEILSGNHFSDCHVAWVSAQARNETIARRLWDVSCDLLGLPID
Chain of UniProt Q9BWG6 (Q9BWG6 whole entry, looked up): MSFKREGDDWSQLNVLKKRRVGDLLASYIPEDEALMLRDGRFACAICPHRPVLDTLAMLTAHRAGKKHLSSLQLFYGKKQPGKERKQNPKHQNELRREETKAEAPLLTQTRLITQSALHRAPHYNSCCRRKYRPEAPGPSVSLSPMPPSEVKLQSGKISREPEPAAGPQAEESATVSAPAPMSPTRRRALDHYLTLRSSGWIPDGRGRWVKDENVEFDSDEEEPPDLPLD
Chain of UniProt O75582 (O75582 whole entry, looked up): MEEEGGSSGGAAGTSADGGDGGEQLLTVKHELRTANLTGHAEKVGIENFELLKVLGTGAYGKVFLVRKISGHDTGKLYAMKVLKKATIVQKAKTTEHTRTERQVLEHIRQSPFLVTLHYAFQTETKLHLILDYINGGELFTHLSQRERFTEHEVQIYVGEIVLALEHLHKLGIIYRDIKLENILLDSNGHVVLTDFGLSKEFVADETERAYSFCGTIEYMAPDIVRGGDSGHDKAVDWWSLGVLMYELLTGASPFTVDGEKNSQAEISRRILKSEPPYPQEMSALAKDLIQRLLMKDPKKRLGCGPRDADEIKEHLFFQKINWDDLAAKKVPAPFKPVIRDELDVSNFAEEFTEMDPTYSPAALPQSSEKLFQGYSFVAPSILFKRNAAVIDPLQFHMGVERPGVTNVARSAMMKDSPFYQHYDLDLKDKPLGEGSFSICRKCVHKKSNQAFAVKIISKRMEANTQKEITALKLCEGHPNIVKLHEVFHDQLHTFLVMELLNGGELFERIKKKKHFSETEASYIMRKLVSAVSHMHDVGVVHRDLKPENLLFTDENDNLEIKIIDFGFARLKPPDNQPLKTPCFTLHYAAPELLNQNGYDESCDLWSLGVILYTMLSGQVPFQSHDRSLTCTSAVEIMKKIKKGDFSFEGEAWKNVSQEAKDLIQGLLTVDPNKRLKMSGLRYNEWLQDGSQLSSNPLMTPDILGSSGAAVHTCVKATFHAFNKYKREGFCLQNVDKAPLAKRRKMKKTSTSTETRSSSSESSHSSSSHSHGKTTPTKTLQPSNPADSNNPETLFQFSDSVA
Chain of UniProt Q9Y6D0 (Q9Y6D0 whole entry, looked up): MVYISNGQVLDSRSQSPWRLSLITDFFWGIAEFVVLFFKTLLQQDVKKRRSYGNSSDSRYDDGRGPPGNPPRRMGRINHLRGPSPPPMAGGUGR
Chain of UniProt Q96E14 (Q96E14 whole entry, looked up): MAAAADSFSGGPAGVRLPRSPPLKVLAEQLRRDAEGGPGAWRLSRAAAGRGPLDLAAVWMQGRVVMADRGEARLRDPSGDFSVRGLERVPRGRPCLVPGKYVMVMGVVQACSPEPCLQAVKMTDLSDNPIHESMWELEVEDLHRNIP
Chain of UniProt O94761 (O94761 whole entry, looked up): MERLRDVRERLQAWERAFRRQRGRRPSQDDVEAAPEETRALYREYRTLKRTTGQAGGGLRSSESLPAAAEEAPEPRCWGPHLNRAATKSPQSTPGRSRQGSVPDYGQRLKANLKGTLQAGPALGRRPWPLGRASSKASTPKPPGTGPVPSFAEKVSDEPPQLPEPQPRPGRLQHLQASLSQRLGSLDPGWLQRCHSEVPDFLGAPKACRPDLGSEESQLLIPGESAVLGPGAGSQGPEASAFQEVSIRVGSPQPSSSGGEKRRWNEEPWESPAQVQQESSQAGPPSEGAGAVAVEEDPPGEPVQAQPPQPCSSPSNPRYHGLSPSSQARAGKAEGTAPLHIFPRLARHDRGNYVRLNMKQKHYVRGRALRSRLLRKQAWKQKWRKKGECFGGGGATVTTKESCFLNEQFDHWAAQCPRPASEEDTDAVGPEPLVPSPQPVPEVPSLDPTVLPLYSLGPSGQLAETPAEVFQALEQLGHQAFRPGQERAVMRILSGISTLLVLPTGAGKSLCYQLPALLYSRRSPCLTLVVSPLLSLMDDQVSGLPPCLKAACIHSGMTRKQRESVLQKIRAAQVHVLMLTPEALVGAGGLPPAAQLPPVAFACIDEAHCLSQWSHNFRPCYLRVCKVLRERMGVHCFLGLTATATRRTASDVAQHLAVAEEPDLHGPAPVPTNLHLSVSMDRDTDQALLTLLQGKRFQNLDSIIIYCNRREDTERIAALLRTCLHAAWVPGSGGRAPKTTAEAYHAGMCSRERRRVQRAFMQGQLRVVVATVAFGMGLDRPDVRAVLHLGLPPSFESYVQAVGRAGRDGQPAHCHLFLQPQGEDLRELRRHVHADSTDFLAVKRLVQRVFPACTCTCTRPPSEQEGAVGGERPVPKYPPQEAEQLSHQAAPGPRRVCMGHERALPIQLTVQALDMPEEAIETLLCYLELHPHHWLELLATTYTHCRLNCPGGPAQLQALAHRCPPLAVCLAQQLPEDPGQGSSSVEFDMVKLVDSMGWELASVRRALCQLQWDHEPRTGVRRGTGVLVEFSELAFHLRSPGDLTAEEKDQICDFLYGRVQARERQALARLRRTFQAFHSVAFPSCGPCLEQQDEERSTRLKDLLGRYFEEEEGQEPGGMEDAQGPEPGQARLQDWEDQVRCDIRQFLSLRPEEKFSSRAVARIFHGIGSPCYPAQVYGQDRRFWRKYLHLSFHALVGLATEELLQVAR
Chain of UniProt Q8TEB9 (Q8TEB9 whole entry, looked up): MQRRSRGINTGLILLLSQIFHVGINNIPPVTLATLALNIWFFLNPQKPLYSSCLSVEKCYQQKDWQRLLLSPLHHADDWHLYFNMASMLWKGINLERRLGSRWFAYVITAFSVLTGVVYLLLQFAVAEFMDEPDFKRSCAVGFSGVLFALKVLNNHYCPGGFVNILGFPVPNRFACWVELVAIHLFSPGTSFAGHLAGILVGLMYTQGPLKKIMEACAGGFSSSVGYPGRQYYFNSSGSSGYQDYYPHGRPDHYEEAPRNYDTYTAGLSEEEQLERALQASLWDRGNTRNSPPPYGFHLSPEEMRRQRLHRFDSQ
Chain of UniProt Q9UPW6 (Q9UPW6 whole entry, looked up): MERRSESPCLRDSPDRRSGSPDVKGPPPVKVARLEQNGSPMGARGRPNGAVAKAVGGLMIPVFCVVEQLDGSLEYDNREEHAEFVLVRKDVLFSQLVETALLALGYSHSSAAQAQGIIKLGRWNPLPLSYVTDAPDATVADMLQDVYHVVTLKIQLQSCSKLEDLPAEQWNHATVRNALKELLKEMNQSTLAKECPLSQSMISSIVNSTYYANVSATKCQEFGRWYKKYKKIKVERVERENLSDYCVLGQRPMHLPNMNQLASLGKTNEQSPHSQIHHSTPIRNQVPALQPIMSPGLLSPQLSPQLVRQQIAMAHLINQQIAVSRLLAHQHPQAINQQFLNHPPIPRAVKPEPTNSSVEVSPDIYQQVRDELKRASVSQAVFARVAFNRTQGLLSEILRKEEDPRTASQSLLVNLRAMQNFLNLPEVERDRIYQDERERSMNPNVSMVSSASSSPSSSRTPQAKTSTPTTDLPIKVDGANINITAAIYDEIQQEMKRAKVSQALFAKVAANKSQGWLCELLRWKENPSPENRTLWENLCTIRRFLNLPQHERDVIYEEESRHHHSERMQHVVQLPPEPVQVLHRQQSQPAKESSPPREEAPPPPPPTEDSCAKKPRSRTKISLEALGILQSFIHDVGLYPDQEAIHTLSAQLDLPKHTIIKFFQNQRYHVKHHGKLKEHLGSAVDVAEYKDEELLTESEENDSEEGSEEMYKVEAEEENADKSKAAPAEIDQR
Chain of UniProt O60930 (O60930 whole entry, looked up): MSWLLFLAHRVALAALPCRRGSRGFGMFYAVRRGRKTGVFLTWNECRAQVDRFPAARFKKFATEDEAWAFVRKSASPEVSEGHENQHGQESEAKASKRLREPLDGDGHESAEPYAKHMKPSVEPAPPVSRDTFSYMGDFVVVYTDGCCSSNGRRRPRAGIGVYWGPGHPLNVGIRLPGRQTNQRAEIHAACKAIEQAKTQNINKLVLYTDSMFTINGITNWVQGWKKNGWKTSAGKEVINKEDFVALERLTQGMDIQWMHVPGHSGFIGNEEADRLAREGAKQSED
Chain of UniProt Q9Y644 (Q9Y644 whole entry, looked up): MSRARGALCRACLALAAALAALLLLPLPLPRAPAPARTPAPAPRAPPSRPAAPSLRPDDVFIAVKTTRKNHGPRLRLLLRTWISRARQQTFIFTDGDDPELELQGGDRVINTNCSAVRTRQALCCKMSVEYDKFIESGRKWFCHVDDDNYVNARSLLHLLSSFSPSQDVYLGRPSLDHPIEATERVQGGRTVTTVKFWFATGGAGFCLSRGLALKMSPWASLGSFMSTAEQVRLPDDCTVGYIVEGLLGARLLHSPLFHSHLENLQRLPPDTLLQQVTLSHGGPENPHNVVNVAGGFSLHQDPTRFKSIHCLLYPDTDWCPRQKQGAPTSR

Target	log2 fold change [1]	log2 fold change [2]	log2 fold change [3]	log2 fold change [4]	log2 fold change [5]	log2 fold change [6]	log2 fold change [7]	log2 fold change [8]	log2 fold change [9]	log2 fold change [10]	log2 fold change [11]	log2 fold change [12]	log2 fold change [13]	log2 fold change [14]	log2 fold change [15]	log2 fold change [16]	log2 fold change [17]	log2 fold change [18]	log2 fold change [19]	log2 fold change [20]
S100A6 (UniProt P06703)	-0.082	0.117	0.152	-0.01	0.793 (active)	0.04	0.199	0.032	0.036	0.124	-0.027	0.048	-0.094	0.03	-0.139	0.715 (active)	-0.033	–	–	–
RHBDD1 (UniProt Q8TEB9)	-0.518 (active)	–	–	–	–	–	–	0.038	0.105	-0.08	-0.16	-0.074	–	0.016	-0.029	–	–	-0.059	-0.05	–
SEC16A isoform 3 (UniProt O15027)	–	-0.283	-0.122	–	-0.006	–	-0.023	–	–	–	–	–	0.231	–	–	0.068	–	–	–	–
RFNG (UniProt Q9Y644)	–	–	–	–	–	–	–	–	–	–	–	–	–	–	–	–	–	–	–	0.023
RMI2 (UniProt Q96E14)	–	-0.061	0.007	-0.032	0.021	0.011	0.039	–	0.239	–	-0.109	–	-0.007	–	–	-0.008	-0.01	–	–	–
SCNM1 (UniProt Q9BWG6)	-0.026	0.013	0.012	0.062	-0.189	0.06	-0.069	-0.221	–	0.012	0.122	0.372 (active)	0.099	-0.033	-0.005	-0.092	-0.023	–	–	0.065
RDH11 (UniProt Q8TC12)	-0.021	0.005	-0.043	0.068	-0.039	-0.037	-0.039	-0.111	0.055	0.088	-0.115	-0.13	0.069	-0.213	0.082	0.021	0.022	–	–	-0.013
RPS6KA5 (UniProt O75582)	0.173	-0.02	-0.055	-0.027	-0.04	-0.441 (active)	0.004	0.005	-0.048	-0.073	0.059	-0.182	0.005	-0.116	0.087	-0.071	0.185	–	–	0.011
SATB2 (UniProt Q9UPW6)	-0.005	0.037	-0.004	-0.029	-0.023	-0.027	0.002	0.047	0.002	0	0.023	0.007	0.009	0.074	0.016	-0.026	0.032	–	–	-0.007
RECQL4 (UniProt O94761)	–	-0.034	-0.06	0.039	0.076	0	0.044	–	-0.019	–	0.054	–	0.043	-0.254	-0.026	0.043	-0.017	0.016	0.1	-0.017
SELENOK (UniProt Q9Y6D0)	-0.134	–	–	–	-0.164	–	–	0.022	-0.034	-0.004	–	0.062	–	-0.593	0.529 (active)	-0.021	–	0.05	-0.022	0.092
RNASEH1 (UniProt O60930)	–	–	–	–	–	–	–	–	–	–	–	–	–	-0.023	-0.002	–	–	–	–	–
SEC16A isoform 2 (UniProt O15027)	–	-0.103	-0.062	–	–	–	0.167	–	–	–	–	–	-0.204	–	–	–	–	–	–	–
RAB5IF isoform 5 (UniProt Q9BUV8)	-0.029	–	–	-0.163	-0.165	–	–	0.073	-0.075	0.129	-0.03	-0.398	–	0.928 (active)	-0.362	0.009	–	-0.039	0.142	0.086
